# About 83,000 compounds went through this panel and 20% of them were active in at least one assay; those are over-represented in the sample as a whole.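 Cells were grown in 96-well plates and exposed to the test compound at a single concentration for 48 hours; results are reported as percent growth, with values below 10 considered active.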 Unmarked numbers belong to inactive results. Activity calls are given as the source filed them.
# Tested on: SW-620 colon
# Assay: NCI-60 one-dose screen, 48 h (100 = growth as untreated, 0 = no growth, -100 = all killed)
# Conditions: 10 µM unless noted
# Protocol: Growth inhibition of the SW-620 human tumor cell line is measured as a screen for anti-cancer activity. Cells are grown in 96 well plates and exposed to the test compound for 48 hours. Compounds are tested at a single concentration, which is 10^-5 M for most compounds. The reported endpoint is percent growth (GI% or GIPRCNT), where numbers from 0 - 100% represent growth inhibition, and numbers from -100% - 0 represent cell death. For example, a value of 40 represents 60% growth inhibition. A value of 0 means no net growth occurred over the course of the experiment. A value of -40 indicates 40% of cells at the beginning of the experiment died by the end of the experiment. A value of -100 means all cells are dead at the end of the experiment.
# NCI-60 Human Tumor Cell Lines Screen was performed using the standard one-dose NCI protocol, which is described in more detail at https://dtp.cancer.gov/discovery_development/nci-60/default.htm.
# Compounds with GIPRCNT values below 10 were considered active. Activity score was based on GIPRCNT using the following formula: […]
# Score is 0 for GIPRCNT values of 100 or above, 50 for GIPRCNT values of 0, and 100 for GIPRCNT values of -100.
row,Compound,growth
1,CCOC(=O)C1=C(C)Nc2nc3ccccc3n2C1c1cccc(Br)c1 (stereo not given),68.2%
2,C=C1C(=O)O[C@@H]2C[C@@H](C)CCC(=O)[C@](C)(OC(C)=O)C[C@H](OC(=O)/C(C)=C\C)[C@@H]12,45.7%
3,O=C1NC(=O)c2c1c1c3ccccc3ccc1c1[nH]c3ccccc3c21,28.2%
4,COc1cc(CNC(=O)/C=C/c2ccccc2)ccc1OCC(=O)NO,107%
5,ClC(Cl)c1nc(-c2cccs2)n2nc(-c3ccccc3)cc2n1,-1.61% (active)
6,O=C(Nc1cccc(Cl)c1)Nc1nc2ccc([N+](=O)[O-])cc2s1,3.71% (active)
7,CCCC(=O)NC(c1cccnc1)c1cc(Cl)c2cccnc2c1O (stereo not given),26%
8,O=C(O)c1ccc(-n2cc(CNc3ccc(Cl)cc3)c(-c3ccc(F)cc3)n2)cc1,106%
9,CC(C)(C)OC(=O)N1CCN(S(=O)(=O)/N=C2\NC(=O)NC2=C(Cl)Cl)CC1,34.3%
10,CC(C)C[C@H]1C(=O)O[C@H](C(C)C)C(=O)N(C)[C@@H](C(C)C)C(=O)O[C@H](C(C)C)C(=O)N(C)[C@@H](C(C)C)C(=O)O[C@H](C(C)C)C(=O)N1C,18.2%
11,COc1ccc(/C=C/C(=O)c2nnn(-c3ccc(Br)cc3)c2C)cc1OC,51.6%
12,CN1CCN(c2ccc3c(C(N)=O)c(NC(=O)c4ccc(C(C)(C)C)cc4)sc3c2)CC1,43.6%
13,CC(=O)Nc1ccc(NC(=O)Nc2cccc(-c3nc(-c4ccc(NC(=O)c5cccnc5)cc4Cl)no3)c2)cc1C(F)(F)F,-62.8% (active)
14,O=C(Nc1cccc(-c2nc(-c3ccc(NC(=O)c4cccs4)cc3Cl)no2)c1)Nc1ccc(NC(=O)C2CC2)c(C(F)(F)F)c1,-49.9% (active)
15,O=C1[C@@H]2Cc3c([nH]c4ccccc34)[C@H](c3c(Cl)cccc3Cl)N2C(=O)CN1C1CCN(Cc2c(F)cccc2F)CC1,72.1%
16,Cc1nn(-c2ccccc2)c2nc(CCl)[nH]c(=O)c12,85.1%
17,COc1ccc(C2C(C#N)=C(N)Oc3c2sc2ccc(C)cc32)cc1 (stereo not given),13.9%
18,CCN(CC)CCCC(C)NCC(=O)NC(c1ccc2c(c1)OCO2)c1cc(Cl)c2cccnc2c1O (stereo not given),24.2%
19,COc1ccc(/C=N/Nc2nc(Nc3ccccc3)nc(Nc3ccc(S(N)(=O)=O)cc3)n2)cc1,72.4%
20,COc1ccc(Cn2cc3c(c2-c2cc(OC)c(OC)c(OC)c2)CCCc2cnoc2-3)cc1,25.6%

row,Compound,growth
1,CS(=O)(=O)c1nccc(-c2c(-c3ccc(F)c(OCCc4ccccc4)c3)nc3sccn23)n1,103%
2,Cc1ccc(-c2nnc3sc(C4=Cc5ccccc5OC=C4)nn23)cc1,99.9%
3,CCCCOc1ccc(S(=O)(=O)N2CCN(c3nccc(N4CCOCC4)n3)CC2)cc1,34.8%
4,c1cncc(-c2cn3nc(-c4c[nH]c5ccccc45)sc3n2)c1,28.6%
5,c1ccc(-c2n(Cc3ccc4ccccc4c3)c3c4ccccc4c4ccccc4c3[n+]2Cc2ccc3ccccc3c2)cc1,-75.4% (active)
6,CC1COc2c(N3CCN(C)CC3)c(F)cc3c(=O)c(C(=O)N/N=C/c4cc[nH]c4)cn1c23 (stereo not given),-46.4% (active)
7,O=C(c1cccc(F)c1)n1ccc2cc(NC(=S)Nc3cccnc3)ccc21,93.8%
8,NC(=O)N1N=C(c2cc3ccccc3oc2=O)CC1c1cn(-c2ccccc2)nc1-c1ccc(Cl)cc1 (stereo not given),35.5%
9,O=C(Cn1cc(CN2C(=O)c3ccc([N+](=O)[O-])cc3C2=O)nn1)Nc1ccccc1Br,97.4%
10,NCCN1CCN(c2nc(-c3ccccc3)nc3nc(-c4ccccc4)oc23)CC1,-55% (active)
11,CC1CCN(S(=O)(=O)c2ncsc2-c2ccccc2)CC1,100%
12,O=[N+]([O-])c1ccc(-c2nnc(SCc3ccc(O)c4ncccc34)o2)cc1,20.5%
13,COC(=O)c1c(C(=O)OC)c2n(CC(=O)Nc3cccc4cccnc34)c3ccccc3n2c1C(=O)c1ccc(C)cc1,95.1%
14,CC(=O)c1ccc(NC(=O)COc2ccc(C3SCC(=O)N3c3ccc(Br)cc3)cc2)cc1 (stereo not given),110%
15,NS(=O)(=O)c1ccc(-n2cc(CC=O)nn2)cc1,109%
16,C=C(C)C(=O)O[C@H]1C[C@@]2(C)OC(=CC2=O)/C(CO)=C\[C@H]2OC(=O)C(=C)[C@H]12,-61.3% (active)
17,COc1cc2c3c(n(CCCNC4CCCC4)c(=O)c2cc1OC)-c1cc2c(cc1C3=O)OCO2,-83.6% (active)
18,C/C(=C(/c1ccc(O)cc1)c1ccc(OCCN(C)C)cc1)c1ccc(Cl)cc1,-32.9% (active)
19,Cc1csc(Nc2cccc(Nc3nc(C)cs3)c2)n1,88.6%
20,Nc1ccc(-c2nnc(SCc3ccc(O)c4ncccc34)o2)cc1,5.51% (active)
